This is part of a sample that, as a whole, favours compounds with a hit. Of some 83,000 tested, about 20% had one in any assay.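 Results are percent growth after 48 hours of single-concentration exposure. 100 means growth as in untreated cells, lower positive values show inhibition; negative values down to -100 show cell death.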 A number with no mark means an inactive call. Activity calls are given as the source filed them. How the source made its calls: active means growth percent below 10; inactive means the rest.

This passage reports growth results from PubChem BioAssay (NCI).

Holding throughout (test): NCI-60 one-dose screen, 48 h (100 = growth as untreated, 0 = no growth, -100 = all killed)
Experiment [1] deals with HCT-15 colon. The settings on record: 10 µM unless noted.
The subject of experiment [2] is HT29 colon. To be noted: 10 µM unless noted.
In experiment [3] the test system is SNB-75 CNS. The settings on record: 10 µM unless noted.
Experiment [4] concerns SNB-19 CNS. To be noted: 10 µM unless noted.
In experiment [5] the test system is U251 CNS. The settings on record: 10 µM unless noted.
The subject of experiment [6] is PC-3 prostate. To be noted: 10 µM unless noted.
In experiment [7] the test system is SK-MEL-5 melanoma. To be noted: 10 µM unless noted.
The test system of experiment [8] is UACC-62 melanoma. The settings on record: 10 µM unless noted.
The subject of experiment [9] is LOX IMVI melanoma. The settings on record: 10 µM unless noted.
For experiment [10], the system named is SK-MEL-28 melanoma. To be noted: 10 µM unless noted.
Experiment [11] relates to SK-MEL-2 melanoma. The settings on record: 10 µM.
The subject of experiment [12] is EKVX NSCLC. To be noted: 10 µM unless noted.
In experiment [13] the test system is SN12C renal. To be noted: 10 µM unless noted.
Experiment [14] concerns UO-31 renal. The settings on record: 10 µM unless noted.
Experiment [15] relates to TK-10 renal. The settings on record: 10 µM unless noted.
Experiment [16] deals with ACHN renal. To be noted: 10 µM unless noted.
For experiment [17], the system named is A498 renal. The settings on record: 10 µM unless noted.
For experiment [18], the system named is CCRF-CEM leukemia. To be noted: 10 µM unless noted.
In experiment [19] the test system is MOLT-4 leukemia. To be noted: 10 µM unless noted.

For the compound `C=CCCCC(=O)CCC(=O)OCC1O[C@@H](O[C@@H]2C(O)[C@@H](OC(C)=O)C(C)O[C@H]2O[C@H](CC=C)CCCCC)C(O)[C@@H](OC(=O)/C(C)=C/C)[C@@H]1OC(=O)/C=C/c1ccccc1` (some centres not stated), the growth in [1] was 20.6%; in experiment [2], 0.411% (active); in experiment [3], 30.1%; in experiment [4], 45.7%; in experiment [5] it was 11%; in experiment [6] it was 31.3%. Besides, the growth in experiment [7] was -71.5% (active); in experiment [8], 20.1%; in experiment [9] it was -52.9% (active); in [10] it was 33%; in experiment [11] it was 4.44% (active); in experiment [12], 30.5%. Moreover, the growth in experiment [13] is 3.86% (active); in [14], 24.5%; in experiment [15] it was 27%; in experiment [16] it was 23.4%; in experiment [17], 52.5%; in experiment [18], 29.2%. Besides, the growth in experiment [19] was 26.7%.
On to `Cc1cc2c(-c3nc4ccccn4c3Nc3cccc4ccccc34)c(O)c(O)cc2c(O)c1-c1c(C)cc2c(-c3nc4ccccn4c3Nc3cccc4ccccc34)c(O)c(O)cc2c1O`, for which the growth is 41.4% in experiment [1]; 27.5% in experiment [2]; 30% in [3]; 15.6% in experiment [4]; 12.9% in experiment [5]; 16% in experiment [6]. The growth in [7] is 1.82% (active); in [8], 1.11% (active); in experiment [9] it was 9.84% (active); in experiment [10] it was 34.5%; in experiment [11], 38.3%; in experiment [12] it was 51.4%. Further, the growth in experiment [13] was 16.7%; in experiment [14], 44%; in [15], 50.9%; in [16], 49.2%; in experiment [17], 29.6%; in experiment [18], 27.3%. In experiment [19], the growth was 31.2%.
As for `CC(=O)OCCC/C(=C\c1ccc2ccccc2c1)[N+](=O)[O-]`, the growth is -69.4% (active) in experiment [1]; -29.8% (active) in experiment [2]; -88.9% (active) in experiment [3]; -39.5% (active) in experiment [4]; -90.7% (active) in [5]; -96.8% (active) in experiment [6]. Besides, the growth in experiment [7] is -94% (active); in experiment [8], -75.5% (active); in experiment [9] it was -83.3% (active); in experiment [10] it was -91.1% (active); in [11], -68.5% (active); in experiment [12], 42.1%. For the same compound, the growth in experiment [13] is -66.4% (active); in experiment [14], -99.8% (active); in experiment [15], -64.4% (active); in experiment [16], -92.6% (active); in experiment [17], -22.4% (active); in [18], -49.4% (active). In addition, in [19], the growth is -26.1% (active).
As to `Cc1sc2c(c1C)c(=O)nc1c(-c3nc4ccccc4s3)n[nH]n12`, the growth in experiment [1] was 100%; in experiment [2], 101%; in experiment [3], 95.3%; in experiment [4], 101%; in experiment [5] it was 98%; in experiment [6], 78.7%. The growth in experiment [7] is 96.7%; in experiment [8], 88.4%; in experiment [9], 93.3%; in experiment [10], 101%; in [11], 95.2%; in [12], 81.9%. The growth in experiment [13] was 96.7%; in experiment [14], 73.7%; in [15] it was 140%; in experiment [16] it was 101%; in experiment [17], 101%; in experiment [18] it was 89.2%. The growth in [19] was 94.5%.
On to `N#CC1(C#N)C(c2cccs2)NC(c2cccs2)C1(C#N)C#N` (configuration not stated), for which the growth in experiment [1] is 94.5%; in experiment [2], 103%; in experiment [3] it was 75.1%; in experiment [4] it was 106%; in experiment [5] it was 104%; in experiment [6] it was 94.6%. In addition, the growth is 114% in experiment [7]; 101% in experiment [8]; 93.9% in experiment [9]; 109% in [10]; 102% in [11]; 94% in experiment [12]. Further, the growth was 105% in [13]; 71.4% in experiment [14]; 114% in [15]; 102% in experiment [16]; 116% in [17]; 100% in experiment [18]. Moreover, in experiment [19], the growth was 95.3%.
In the case of `Cc1cc(N2CCCC2)nc(N(CCCNc2ccnc3cc(Cl)ccc23)Cc2ccc3c(c2)OCO3)n1`, the growth in [1] is 3.01% (active); in experiment [2], -23.9% (active); in experiment [3] it was 3.65% (active); in experiment [4] it was 23.5%; in [5], -9.48% (active); in [6] it was 20.7%. Moreover, the growth in experiment [7] was -96.8% (active); in experiment [8], -32.9% (active); in experiment [9], -78.3% (active); in [10] it was -82% (active); in experiment [11] it was -50.7% (active); in experiment [12] it was 35.9%. The growth in experiment [13] was 29.3%; in experiment [14], -24.5% (active); in experiment [15], -12.6% (active); in [16] it was -10.7% (active); in experiment [17], 13.6%; in [18], 1% (active). Moreover, the growth in experiment [19] was -15.4% (active).
Regarding `COc1ccc(-c2nc(N)ncc2Oc2ccccc2OC)c(O)c1`, the growth is 17.2% in [1]; 10.3% in [2]; 10.8% in experiment [3]; 41.5% in experiment [4]; 30.6% in [5]; 31% in experiment [6]. For the same compound, the growth in experiment [7] is 25%; in [8] it was 51%; in [9] it was 34%; in experiment [10], 63.1%; in [11], 17.4%; in [12], 40.1%. In addition, the growth in [13] was 48.7%; in experiment [14] it was 46%; in experiment [15], 55.9%; in experiment [16] it was 43.5%; in experiment [17], 34.3%; in [18], 19.7%. Further, the growth in experiment [19] was 26.9%.
Regarding `CCN(CC)CCNc1ccc(N=Nc2cnc3ccccc3c2)c2ccccc12`, the growth is -66.5% (active) in experiment [1]; -90.3% (active) in experiment [2]; -56.8% (active) in experiment [3]; -71.7% (active) in experiment [4]; -76.9% (active) in [5]; -83.8% (active) in experiment [6]. Also, the growth is -97.8% (active) in experiment [7]; -92.5% (active) in experiment [8]; -81% (active) in experiment [9]; -92.8% (active) in [10]; -76.9% (active) in experiment [11]; -2.28% (active) in [12]. Also, the growth was -88.9% (active) in experiment [13]; -94.2% (active) in experiment [14]; -79% (active) in [15]; -69.6% (active) in experiment [16]; -91.5% (active) in experiment [17]; -78.2% (active) in [18]. For the same compound, in [19], the growth was -49.7% (active).
